hDAT+cocaine: human DAT dopamine uptake with cocaine, either direction; Q01959; LLC-PK1 hDAT cells, [14C]-dopamine uptake with cocaine IC80; actives deviate in either direction; B-score at 10 µM; hit rate 1.3% among 110,000; AID 449768;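 active = Z score or B-score, a plate-position-corrected score, falls beyond the plate's 99.7% confidence bounds, in either direction; inactive = both scores lie inside the 99.7% bounds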;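 also: scored against the spread of the other compound wells on the same plate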
FXIIa inh mix: factor XIIa (human) inhibition, mixture screen; P00748; purified FXIIa, fluorogenic substrate, pooled mixtures; inhibition, % at 5 µM; hit rate 0.2% among 62,000; AID 684;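 also: 0% = enzyme without compound and 100% = no enzyme blank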
FXIa inh mix: blocks human factor XIa in pooled compound mixtures; P03951; purified FXIa, fluorogenic substrate; inhibition, % at 5 µM; hit rate 0.19% among 62,000;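 also: each value is inhibition by a whole ten-compound pool holding the compound; 0% = enzyme with no mixture and 100% = wells lacking enzyme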
M1 agonist: M1 muscarinic receptor agonism; CHO-M1 cells, Fluo-4 calcium fluorescence, agonist mode; active compounds read high; B-score at 10 µM; hit rate 3% among 64,000; AID 626;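 active = fluorescence rise, raw or as B-score row- and column-corrected plate score, outside the 99.7% band of its plate's samples, either direction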
D1 allo mod: allosterically modulates the human D1 dopamine receptor | P21728 | HEK293 D1, CRE-luciferase, dopamine EC30 potentiation; actives deviate in either direction | B-score at 10 µM | hit rate 5.9% among 58,000 | AID 641;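 active = luminescence count or its row- and column-corrected plate score outside the 99.7% band of the plate's sample wells, on either side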
M1 antagonist: M1 muscarinic receptor (rat) antagonism; CHO-M1 cells, Fluo-4 calcium, ACh EC80 antagonist mode; active compounds read low; hit rate 3.4% among 64,000; B-score at 10 µM; P08482;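 active = calcium fluorescence response, raw or row-and-column corrected B-score, differing from the plate sample mean either way at a set confidence level, mostly lower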
M1 ag confirm: rat M1 muscarinic agonism, confirmation. shares compounds with M1 agonist. CHO-M1 cells, Fluo-4 calcium fluorescence, agonist mode; actives lie on both sides. fluorescence change (max-min) at 10 µM. hit rate 19% among 1,700;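 active = fluorescence change differs from the solvent-only DMSO control mean at a set confidence level in both duplicate runs; inconclusive = differs from solvent-only control mean in just one of two runs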;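 also: an EC20 dose of acetylcholine follows compound addition during the same imaging run; raw fluorescence intensity difference in instrument units with no normalization to controls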
M4 agonist ctr: rat M4 muscarinic agonism, M1 counter-screen. AID 1741. CHO M4/Gqi5 cells, Fluo-4 calcium fluorescence, agonist mode; actives lie on both sides. hit rate 9% among 1,700. fluorescence change (max-min) at 10 µM. shares compounds with M1 agonist;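 active = fluorescence change differing from the plate's solvent-only control wells at 99.7% confidence in both duplicates, whether higher or lower; inconclusive = differs from solvent controls in only one of two duplicates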
Target sequence (P08485 whole entry, looked up): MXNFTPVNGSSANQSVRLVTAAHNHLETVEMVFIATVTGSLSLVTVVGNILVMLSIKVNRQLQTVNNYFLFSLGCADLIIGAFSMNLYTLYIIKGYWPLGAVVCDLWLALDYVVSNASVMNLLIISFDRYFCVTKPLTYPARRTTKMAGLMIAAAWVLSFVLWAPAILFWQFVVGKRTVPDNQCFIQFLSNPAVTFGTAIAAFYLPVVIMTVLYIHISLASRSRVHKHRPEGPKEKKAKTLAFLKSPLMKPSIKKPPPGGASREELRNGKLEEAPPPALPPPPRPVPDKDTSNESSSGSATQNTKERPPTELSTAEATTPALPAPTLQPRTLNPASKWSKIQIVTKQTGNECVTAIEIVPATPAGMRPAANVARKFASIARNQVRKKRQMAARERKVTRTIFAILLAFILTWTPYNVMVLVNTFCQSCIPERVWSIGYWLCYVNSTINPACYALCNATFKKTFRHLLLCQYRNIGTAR
* hit, by the source's call. Rows were chosen to be rich in hits. Some 7.4% of all compounds tested hit in one or more screens of this group. Rule as the data show it, unless noted: active = inhibition above about 20% (passing the limit was not always enough); inactive = the rest.

Screening CCOC(=O)c1ccc(Nc2nnc(C(C)(C)C)c(=O)[nH]2)cc1 returned hDAT+cocaine 0.12, FXIIa inh mix 4, FXIa inh mix -2, M1 agonist 3.5*, D1 allo mod 0.084, M1 antagonist -0.42, M1 ag confirm -17 and M4 agonist ctr -1.1.
Clc1ccc(Nc2nc3ccccc3n3nnnc23)cc1 was read as hDAT+cocaine -0.051.
O=C(c1ccco1)N1CCCC(c2nc(-c3ccc(S(=O)(=O)NCc4ccccc4)cc3)no2)C1 (configuration not stated) was read as FXIIa inh mix -17, FXIa inh mix 9, M1 agonist 5.6, D1 allo mod 0.34 and M1 antagonist -0.73.
For Cc1cc(C)n(CC(=O)n2c3ccccc3c3ccccc32)n1 the results were hDAT+cocaine -0.73, FXIIa inh mix 2, FXIa inh mix -1 and D1 allo mod 2.
Screening CC1(C)Cc2c(C#N)c(N)n(-c3ccccc3)c(=O)c2CO1 returned hDAT+cocaine 0.36, FXIIa inh mix 0, FXIa inh mix 2, M1 agonist 0.16, D1 allo mod 3.2 and M1 antagonist -0.55.
Cc1cc(C)n(-c2nc(NCC3CCCO3)c3c4c(sc3n2)COC(C)(C)C4)n1 (configuration not stated) was read as hDAT+cocaine 2.1, FXIIa inh mix 23, FXIa inh mix -5, M1 agonist 3.4*, D1 allo mod 1.2, M1 antagonist -0.99, M1 ag confirm -18 and M4 agonist ctr -17.
`CCNC(=O)CC1C(=O)N(c2ccccc2)C(=O)N1CCc1ccc(OC)c(OC)c1` (configuration not stated) gave hDAT+cocaine 0.45.
`CC(C)c1nnc(NC(=O)c2ccc(S(=O)(=O)N3CCOCC3)cc2)s1` gave hDAT+cocaine -0.96, FXIIa inh mix 3, FXIa inh mix 1, M1 agonist -3.1*, D1 allo mod -0.023, M1 antagonist -0.23, M1 ag confirm inconclusive and M4 agonist ctr inconclusive.
C=CCn1c(-c2cccs2)nc2nc3ccccc3nc21 was read as hDAT+cocaine 1.3, FXIIa inh mix 2, FXIa inh mix -2, M1 agonist -0.64, D1 allo mod 0.85 and M1 antagonist 0.029.
`O=C1c2ccccc2N2C(=O)c3ccccc3C2N1Cc1ccco1` (configuration not stated) gave hDAT+cocaine -0.038, FXIIa inh mix 2, FXIa inh mix 2, M1 agonist 5.3*, D1 allo mod 1.6, M1 antagonist -0.78, M1 ag confirm 0.65 and M4 agonist ctr -28.
CN(C)CCOc1ccccc1Cc1ccccc1 was read as hDAT+cocaine -0.038, FXIIa inh mix 1, FXIa inh mix 5, M1 agonist 33*, D1 allo mod -4.5, M1 antagonist -6.4*, M1 ag confirm -3 and M4 agonist ctr -30.
For CCCCN1C(=O)C2C(c3ccc(OC)cc3O)NC(CC(C)C)(C(=O)O)C2C1=O (configuration not stated) the results were hDAT+cocaine 0.045, FXIIa inh mix 1, FXIa inh mix 1, M1 agonist -0.52 and M1 antagonist 1.3.
For CCC(C)[C@H](NC(=O)NCc1cccc(OC)c1)C(=O)OC (some centres not stated) the results were hDAT+cocaine 0.039, FXIIa inh mix 8, FXIa inh mix 1, M1 agonist 1.3, D1 allo mod -0.44 and M1 antagonist -0.1.
Screening COc1ccc(C)cc1NC(=O)c1nc2nc(C)cc(C)n2n1 returned FXIIa inh mix 5, FXIa inh mix 10, M1 agonist 0.47, D1 allo mod 0.067 and M1 antagonist 0.022.
`O=C(CCC1CCCCC1)N1CCN(Cc2ccc3c(c2)OCO3)CC1` gave hDAT+cocaine 0.98, FXIIa inh mix 2, FXIa inh mix -3, M1 agonist 6.1*, D1 allo mod -0.71, M1 antagonist -0.75, M1 ag confirm -12 and M4 agonist ctr inconclusive.
`Cc1ccccc1CN(c1ccc(C(=O)N2CCCC2)cc1)S(C)(=O)=O` gave hDAT+cocaine 0.04, FXIIa inh mix 4, FXIa inh mix -3, M1 agonist 3.2*, D1 allo mod -0.14, M1 antagonist 0.37, M1 ag confirm 16 and M4 agonist ctr -2.
`O=C(Nc1ccccc1N1CCN(c2ccc(F)cc2)CC1)c1ccccc1` gave hDAT+cocaine -1.7, FXIIa inh mix 1, FXIa inh mix 6, M1 agonist 0.78, D1 allo mod -1 and M1 antagonist 0.35.
For N#CC1=C(N)NC(SCC(=O)Nc2ccccc2)=C(C#N)C12CCCC2 the results were hDAT+cocaine 2, FXIIa inh mix 15, FXIa inh mix -5, M1 agonist 2.9*, D1 allo mod -0.56, M1 antagonist -0.31, M1 ag confirm 7.5 and M4 agonist ctr -5.3.
For COc1ccc(-c2cc(C(F)(F)F)nc(N3CCCCCC3)n2)cc1 the results were hDAT+cocaine 0.67, FXIIa inh mix 0, FXIa inh mix -17, M1 agonist 4.6*, M1 antagonist 0.23, M1 ag confirm -3.6 and M4 agonist ctr inconclusive.
Screening Cc1oc(-c2ccc(Cl)cc2)nc1CN1CCCC(C(=O)N2CCN(C(=O)c3ccco3)CC2)C1 (configuration not stated) returned hDAT+cocaine 0.03, FXIIa inh mix 0, FXIa inh mix 12, M1 agonist 4*, D1 allo mod -3.3*, M1 antagonist -1.6, M1 ag confirm -7.5 and M4 agonist ctr -44.
For CC(=O)Nc1ccc(NC(=O)Cn2cnc3c(cnn3C(C)(C)C)c2=O)cc1 the results were hDAT+cocaine 1.1, FXIIa inh mix 11, FXIa inh mix 4, M1 agonist -0.48, D1 allo mod 0.44 and M1 antagonist 1.2.
For COc1cc(Br)cc(CN2CCN(C=O)CC2)c1O the results were hDAT+cocaine -0.74, FXIIa inh mix 4, FXIa inh mix 4, M1 agonist -0.44, D1 allo mod 0.1 and M1 antagonist -0.07.
Screening CCN1CCN(c2cc(C)c3cc(NC(=O)c4ccc(Br)o4)ccc3n2)CC1 returned hDAT+cocaine 0.62, FXIIa inh mix 1, FXIa inh mix 8, M1 agonist 3*, D1 allo mod -2.5*, M1 antagonist -4.4*, M1 ag confirm -4 and M4 agonist ctr -52.
CCN1C(=O)/C(=C\N2CCN(c3ccc(F)cc3)CC2)SC1=S was read as hDAT+cocaine -0.29.
Cc1ccc(-c2nn3c(-c4ccco4)nnc3c3ccccc23)cc1S(=O)(=O)NCC1CCCO1 (configuration not stated) was read as hDAT+cocaine 1.7, FXIIa inh mix 0, FXIa inh mix 10, M1 agonist 5.3*, D1 allo mod -0.51, M1 antagonist -0.95, M1 ag confirm 3.3 and M4 agonist ctr -30.
CC1=C(C)C(=O)C(CCCCC#CCCCC#CCO)=C(C)C1=O was read as hDAT+cocaine 0.26, FXIIa inh mix -17, FXIa inh mix 3, M1 agonist -0.54, D1 allo mod 0.026 and M1 antagonist -0.71.
`COc1ccc2oc(-c3ccccc3)c(C(=O)N3CCOCC3)c2c1` gave hDAT+cocaine 0.62, FXIIa inh mix -44, FXIa inh mix -14, M1 agonist 4*, D1 allo mod 1.8, M1 antagonist -0.00046, M1 ag confirm -24 and M4 agonist ctr -32.

Screening data from PubChem BioAssay.
